Assay results published in PubChem BioAssay (EPA / NIEHS).
The source made the active and inactive calls. Rule for the calls: active = hit-call score of the fitted dose curve at least 0.9, where 1 is the maximum; inactive = score below 0.9.

read-out: Phosphatase and tensin (PTEN), PTEN (gene 5728); experiment: LTEA_HepaRG_PTEN: Life Technologies and Expression Analysis (LTEA) Assay for Phosphatase and tensin (PTEN) using HepaRG (AID 2283523); conditions: mRNA level, 48 h; actives raise or lower the signal
Description: LTEA_HepaRG is a cell based, multiplexed-readout assay that uses HepaRG, a human liver cell line, with measurements taken at 48 hours after chemical dosing on a 96-well plate.LTEA_HepaRG_PTEN is one of 102 assay component(s) measured in the LTEA HepaRG cell culture assay. It is a marker of Cell proliferation, survival, death.Data from the assay component LTEA_HepaRG_PTEN was analyzed into 1 endpoint. This assay endpoint, LTEA_HepaRG_PTEN, was analyzed with bidirectional fitting relative to DMSO as the negative control and baseline of activity. Using a type of inducible reporter, measures of mRNA induction for gain or loss-of-signal activity can be used to understand regulation of transcription factor activity. To generalize the intended target to other relatable targets, this assay endpoint is annotated to the phosphatase intended target family, where the subfamily is dual-specific phosphatase.
A total of 1060 chemcials from the ToxCast library were tested in eight-point concentration-response experiments. Cell culture and cytotoxicity assays were conducted at Thermo Fisher Scientific's Custom Services facility (Madison, WI). A single lot of human HepaRG cells (Thermo Fisher Scientific, Frederick, MD) was used for the cell culture experiments. 96-well format collagen type I coated plates of human HepaRG cells were prepared using established methods. Briefly, cryopreserved HepaRG cells were thawed, plated at a density of approximately 100,000 cells/well in HepaRG Thaw, Plate, and General Purpose media (HPRG770, Thermo Fisher Scientific), and incubated for 48 hours. 0.5% DMSO was selected as vehicle control to balance the requisite need of DMSO in HepaRG cultures to maintain differentiation (for example, baseline metabolism, proportions of hepatocytes vs. cholangiocytes), while enabling further hepatic receptor pathway activation (for example, PXR and CAR) in response to chemical exposure. 48 hours after plating, the culture medium was replaced with HepaRG Serum-Free Incudtion Media. Cells were exposed to each test chemical in duplicate and maintained in CO2 incubators for another 48 hours. Chemical plates were thawed to room temperature and 200x concentrations of treatment groups were prepared. 8-point conentration-reponse curves were made with the highest exposure at 100 uM, followed by half-log dilutions, all in 0.5% DMSO. Each test plate contained variouse controls, induction positive controls (1mM phenobarbital), cytotoxicity positive controls ([…] aflatoxin B1), vehicle controls (0.5% DMSO), and total lysis controls (0.5% DMSO). Cell morphology images were taken using an Essen IncuCyte FLR automated microscope, with six 96-well plates imaged in about 24 minutes. Images were captured and exported and JPEG files. Spent culture media was transfered to black-well plates for the LDH assay, and remaining media was sorted at -80 C for later use. Cells were treated with RLT buffer and frozen until shipped for gene expression analysis. Total RNA was isolated from the cell suspension in 75 uL of Buffer RLT (Qiagen, Germantown, MD 20874) by Quintiles/Expression Analysis (Durham, NC) using a custom isolation procedure. Total RNA from each plate well was transferred to a preamplification plate. Fluidigm's 96.96 Dynamic ArrayTM (Fluidigm, Amsterdam, the Netherlands) technology was used for gene expression analyses by quantitative reverse transcription polymerase chain reaction (qRT-PCR, performed by Quintiles/Expression Analysis, Durham, NC)89. Standard TaqManTM Assays (Applied Biosystems/ThermoFisher Scientific, Foster City, CA) were used to assess the expression of 93 genes selected based on their selectivity and sensitivity to important hepatic receptors known to be modulated by environmental chemicals; importance in human hepatocyte functionality; and hepatotoxicity. […]

outcome, inactive:
Cn1c(=O)c2c(ncn2C)n(C)c1=O
CC(C)=CCC/C(C)=C\CO
CCCN(C1CCN(C(=O)C2CCNCC2)CC1)[C@@H]1CCc2ccc(OC)cc2C1
O=C1CCC(N2C(=O)c3ccccc3C2=O)C(=O)N1 (stereo not given)
O=P(OC(CCl)CCl)(OC(CCl)CCl)OC(CCl)CCl
CCOC(=O)CC(CC(=O)OCC)(OC(C)=O)C(=O)OCC
CC[C@H]1OC(=O)[C@H](C)[C@@H](O[C@H]2C[C@@](C)(OC)[C@@H](O)[C@H](C)O2)[C@H](C)[C@@H](O[C@@H]2O[C@H](C)C[C@H](N(C)C)[C@H]2O)[C@](C)(O)C[C@@H](C)C(=O)[C@H](C)[C@@H](O)[C@]1(C)O
On1ccccc1=S
O=C(OC[C@H]1O[C@@H](OC(=O)c2cc(O)c(O)c(OC(=O)c3cc(O)c(O)c(O)c3)c2)[C@H](OC(=O)c2cc(O)c(O)c(OC(=O)c3cc(O)c(O)c(O)c3)c2)[C@@H](OC(=O)c2cc(O)c(O)c(OC(=O)c3cc(O)c(O)c(O)c3)c2)[C@@H]1OC(=O)c1cc(O)c(O)c(OC(=O)c2cc(O)c(O)c(O)c2)c1)c1cc(O)c(O)c(OC(=O)c2cc(O)c(O)c(O)c2)c1
CC(=O)c1ccc2c(c1)[C@H](NC(=O)c1ccc(F)cc1)[C@@H](O)C(C)(C)O2
O=c1n(CC2CO2)c(=O)n(CC2CO2)c(=O)n1CC1CO1 (stereo not given)
Oc1ccc2c(c1)-c1ccccc1C2
COC(=O)c1c(Cl)c(Cl)c(C(=O)OC)c(Cl)c1Cl
Cc1ccc(O)cc1
CC[C@H](C)C(=O)O[C@H]1C[C@@H](C)C=C2C=C[C@H](C)[C@H](CC[C@@H]3C[C@@H](O)CC(=O)O3)[C@H]21
CC1(C)C(=O)N(Br)C(=O)N1Br
CC/C(=C\C(=N/O)C(N)=O)C(C)[N+](=O)[O-] (stereo not given)
Clc1nc(Cl)c(Cl)c(Cl)c1Cl
O=C1CCCCCN1
Cn1cnc([N+](=O)[O-])c1Sc1ncnc2nc[nH]c12
CCCCC(CC)COC(=O)CCCCCCCCC(=O)OCC(CC)CCCC (stereo not given)
CC(C)CC(C)(O)C#CC(C)(O)CC(C)C (stereo not given)
Nc1ccc(Nc2ccccc2)cc1
Nc1cccc(N)c1
CCOC(=O)COc1ccc2c(c1)CC(NCC(O)c1cccc(Cl)c1)CC2 (stereo not given)
CCCCCCCCO
COc1cccc(-c2ccc(/C=C\CN3CCCCCC3)cc2Cl)c1
C=CC(=C)CCC=C(C)C
COCCOCCOCCOC
Cc1c(-c2cccnc2)c2ccccc2n1CCCCC(=O)O
COc1ccc(/C=C/S(=O)(=O)NC(=O)c2ccc(C)cc2Cl)cc1
C1=CCCC=CCCC=CCC1
CC(C)(O)c1coc(S(=O)(=O)NC(=O)Nc2c3c(cc4c2CCC4)CCC3)c1
O=C(CCCCCCCCc1cccnc1)N1CCC(C=C(c2ccccc2)c2ccccc2)CC1
Cn1c(=O)cc(Oc2ccc(F)cc2F)c2cnc(NCC(C)(C)O)nc21
O=C1OC(=O)C2C3C=CC(C3)C12 (stereo not given)
CC(C)CCCCCCCOC(=O)CCCCC(=O)OCCCCCCCC(C)C
CC(C)=CCCC(C)CCO (stereo not given)

AC50, active:
C=CCCCCCCCCC(=O)O 0.00821 µM
CCc1cc(SCc2sc(-c3ccc(C(F)(F)F)cc3)nc2CN2CCN(c3ccc(OC)cc3)CC2)ccc1OCC(=O)O 24.6 µM
